# Data reported in PubChem BioAssay (NCATS).
# Records with an inconclusive call do not appear. The source made the active and inactive calls. The call rests on the fitted dose curve; in most records, active means well fitted inhibition curve with a large enough effect; inconclusive means small, poorly fitted or top-dose-only effect; inactive means flat fitted curve, though single readings scatter.
# System: CRL-7250
# Assay: qHTS assay to identify novel small-molecules to repurpose for Merkel cell carcinoma treatment (AID 1296009); further: nearly all actives have a fitted effect of over 60% in size
# Conditions: MCC and control cell lines, CellTiter-Glo viability, 72 h; series mostly up to 92 µM; activity change, negative = cytotoxicity: at the top concentration
# In short: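 Cells were incubated with compound for 72 hr at 37 degree celsius before CellTiter-Glo addition. Luminescence was normalized with no-cell wells as full cytotoxicity and DMSO as baseline.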
row,Structure (SMILES),outcome
1,O=C(Nc1c(-c2cccs2)nc2ccccn12)c1ccc(Cl)cc1,inactive
2,C=C1CCC2[C@@](C)(C=O)CCC[C@]2(C)[C@H]1CC/C(C)=C/CO (stereo partly specified),inactive
3,O=C(Nc1ccc2[nH]ncc2c1)C1CCC1,inactive
4,CC(C)=CCC[C@](C)(O[C@@H]1O[C@H](CO[C@@H]2OC[C@H](O)[C@H](O)[C@H]2O)[C@@H](O)[C@H](O)[C@H]1O)[C@H]1CC[C@]2(C)[C@@H]1[C@H](O)C[C@@H]1[C@@]3(C)CC[C@H](O[C@@H]4O[C@H](CO)[C@@H](O)[C@H](O)[C@H]4O[C@@H]4O[C@H](CO)[C@@H](O)[C@H](O)[C@H]4O)C(C)(C)[C@@H]3CC[C@]12C,inactive [at 17.4 µM]
5,C=C(C(=O)O)C1CC(O)C2(C)CCCC(C)(O)C2C1 (stereo unspecified),inactive
6,CC1CCC2(OC1)OC1CC3C4CC=C5CC(O)CC(O[C@@H]6OC[C@@H](O)[C@H](O)[C@H]6O)C5(C)C4CCC3(C)C1(O)C2C (stereo partly specified),inactive [at 17.4 µM]
7,C[C@H](NC(c1cccc(C[P+](=O)O)c1)[C@H](C)O)c1ccc(Cl)c(Cl)c1 (stereo partly specified),inactive
8,CC1=CC2/C=C(\C)CCC(O)C(=O)C(O)CC(=O)C23C(=O)NC(CC(C)C)C3C1C (stereo unspecified),inactive [at 17.4 µM]
9,C=CC1(C)CC2=CCC3C(C)(C(=O)O)CCCC3(C)C2CC1OC(C)=O (stereo unspecified),inactive
10,COCC1OC(OC(C)(C)C2CCC3(C)C=C(C4CCC5C4(C)CC(O)C4OC(C(C)(C)O)CCC45C)CCC3O2)C(NC(C)=O)C(O)C1O (stereo unspecified),inactive [at 17.4 µM]
11,CCNC1(C(N)=O)CCN(c2ncnc3c2nc(-c2ccccc2Cl)n3-c2ccc(Cl)cc2)CC1,inactive
12,C/C(=C\CCC1(C)C2CCC(C2)C1(C)O)C(=O)O (stereo unspecified),inactive
13,CC(C)(C)c1ccc(C(=O)Nc2cn3cc(-n4ccnc4)ccc3n2)cc1,inactive
14,CCNC(=O)[C@@H]1CCCN1C(=O)[C@H](CCCN=C(N)N)NC(=O)[C@H](CC(C)C)NC(=O)[C@@H](C)NC(=O)[C@H](Cc1ccc(O)cc1)NC(=O)[C@H](CO)NC(=O)[C@H](Cc1c[nH]c2ccccc12)NC(=O)[C@H](Cc1cnc[nH]1)NC(=O)[C@@H]1CCC(=O)N1,inactive [at 17.4 µM]
15,CCOc1ncc(S(=O)(=O)N2CCN(CC)CC2)cc1-c1nc2c(CC)n(CCOC)nc2c(=O)[nH]1,inactive
16,COc1ccc(/C=C\C(=O)O)c(O[C@@H]2O[C@H](CO)[C@@H](O)[C@H](O)[C@H]2O)c1,inactive

row,Structure (SMILES),outcome
1,CCC(C)C(=O)OC[C@H]1O[C@H](O[C@H]2O[C@H](CO)[C@@H](O)[C@H](O)[C@H]2O)[C@H](O)[C@@H](O)[C@@H]1O (stereo partly specified),inactive [at 17.4 µM]
2,Cn1ccnc1CCOC(c1cc2nccc(C(=O)O)c2[nH]1)c1ccccc1Cl (stereo unspecified),inactive
3,C=C(C)C1CCC2(C(=O)O)CCC3(C(=O)O)C(CCC4C5(C)CCC(O)C(C)(C(=O)O)C5CCC43C)C12 (stereo unspecified),inactive [at 17.4 µM]
4,C=CC1(C)C=C2C(O)CC3C(C)(C(=O)O)CCCC3(C)C2CC1 (stereo unspecified),inactive
5,CC(C)[C@@H]1C(=O)N(S(C)(=O)=O)[C@@H]2CCN(C(=O)/C=C/CN3CCCCC3)[C@H]21,inactive
6,C[C@H]1[C@H](C)CC[C@]2(C(=O)O)CC[C@]3(C)C(=CCC4[C@@]5(C)C[C@@H](O)[C@H](O)C(C)(C)C5CC[C@]43C)[C@H]12 (stereo partly specified),inactive [at 17.4 µM]
7,CC(O)(CC(=O)O)CC(=O)OCc1ccc(O[C@@H]2O[C@H](CO)[C@@H](O)[C@H](O)[C@H]2O)cc1 (stereo partly specified),inactive [at 17.4 µM]
8,COc1cccc(-c2ccc([C@@H](Oc3cc(-c4ccc(C[C@H](N)C(=O)O)cc4)nc(N)n3)C(F)(F)F)cc2)c1,inactive
9,O=c1c2ccccc2nc2n1CCC2O (stereo unspecified),inactive [at 92 µM]
10,CC(F)(F)CN1CCOc2c(nn(-c3ccccc3Cl)c2-c2ccc(Cl)cc2)C1=O,inactive
11,COc1c2c(c(C)c3c1C(=O)OC3)OC1(C)CC(O)C34OC(O)(CCC3(C)C1C2)OC4(C)C (stereo unspecified),inactive [at 17.4 µM]
12,C=CC(C)(O)CC/C=C(\C)C(=O)O[C@@H]1[C@@H](O)[C@H](OC(C)(C=C)CC/C=C(\C)C(=O)O)O[C@H](CO)[C@H]1OC(=O)/C(C)=C/CCC(C)(O)C=C (stereo partly specified),inactive [at 17.4 µM]
13,CC(C)C(CO)Nc1nc(Nc2ccc(C(=O)O)c(Cl)c2)c2ncn(C(C)C)c2n1 (stereo unspecified),inactive
14,CC(=O)O[C@H]1C[C@@H](O)C(C)(C)C2C[C@@H](OC(C)=O)[C@@]3(C)C4=CCC(C(CO)CC(O)C5OC5(C)C)[C@]4(C)CCC3[C@]21C (stereo partly specified),inactive [at 17.4 µM]
15,CC1CCC2(C)CCC3(C)C(=CCC4C5(C)CCC(O)C(C)(C(=O)O)C5CCC43C)C2C1C (stereo unspecified),inactive [at 17.4 µM]
